Data as given in PubChem BioAssay AID1159580 (chemical genetic matrix, 2015).
“And” between values parts separate entries of the source, which are not always exact repeats. Identical values can stand only once. The campaign covered roughly 5,500 compounds. About 2,000 (36%) were called active. Not shown: some 18% with an inconclusive outcome. Rule as the data show it: active = normalized growth mostly below about 0.91 (no sharp cut-off); inconclusive = no clear call, values can overlap the other calls; inactive = mostly above about 0.92. The list shows a part of the results.

Experiment: chemical genetic growth profiling, strain panel (AID 1159580);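 also: tested at 20 µM; growth read once vehicle control cultures reached saturation at 30 °C; 1 = growth at the plate median or of vehicle wells; lower values mean less growth of the strain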
Settings: S. cerevisiae deletion strains, growth OD

Measured: normalized growth

COc1ccc(C(Cl)=C(c2ccc(OC)cc2)c2ccc(OC)cc2)cc1
inactive: locus YAL021C, strain ccr4, active compounds read low 1.04 | locus YAL026C, strain drs2, active compounds read low 1.03 | locus YAL030W, strain snc1, active compounds read low 1.03 | locus YBL061C, strain skt5, active compounds read low 0.992 | locus YBR009C, strain hhf1, active compounds read low 1.01 | locus YBR021W, strain FUR4, active compounds read low 0.994 | locus YBR023C, strain chs3, active compounds read low 0.993 | locus YBR171W, strain sec66, active compounds read low 1.03 | locus YBR229C, strain ROT2, active compounds read low 1.01 | locus YBR231C, strain swc5, active compounds read low 1.03 | locus YBR279W, strain paf1, active compounds read low 0.984 | locus YCL011C, strain gbp2, active compounds read low 1.02 | locus YCL016C, strain dcc1, active compounds read low 0.985 | locus YCL029C, strain bik1, active compounds read low 1.01 | locus YCL061C, strain MRC1, active compounds read low 1.03 | locus YCL069W, strain vba3, active compounds read low 1.03 | locus YCR088W, strain abp1, active compounds read low 1.02 | locus YDL005C, strain med2, active compounds read low 1.03 | locus YDL035C, strain GPR1, active compounds read low 0.989 | locus YDL040C, strain nat1, active compounds read low 1.03 | locus YDL074C, strain BRE1, active compounds read low 1.03 | locus YDL101C, strain DUN1, active compounds read low 1.03 | locus YDL134C, strain PPH21, active compounds read low 0.981 | locus YDL185W, strain tfp1, active compounds read low 1.01 | locus YDL192W, strain arf1, active compounds read low 1.02 | locus YDR001C, strain nth1, active compounds read low 1.02 | locus YDR069C, strain doa4, active compounds read low 0.993 | locus YDR101C, strain arx1, active compounds read low 0.997 | locus YDR137W, strain rgp1, active compounds read low 0.97 | locus YDR150W, strain NUM1, active compounds read low 1.01 | locus YDR159W, strain sac3, active compounds read low 1.01 | locus YDR162C, strain NBP2, active compounds read low 1 | locus YDR195W, strain ref2 1.06 | locus YDR297W, strain sur2, active compounds read low 1.02 | locus YDR318W, strain mcm21, active compounds read low 1.01 | locus YDR334W, strain swr1, active compounds read low 1.04 | locus YDR335W, strain msn5, active compounds read low 1 | locus YDR388W, active compounds read low 1.03 | locus YDR392W, strain spt3, active compounds read low 1 | locus YDR502C, strain sam2, active compounds read low 1.01 | locus YEL003W, strain gim4, active compounds read low 1.03 | locus YEL037C, strain rad23, active compounds read low 1.03 | locus YEL061C, strain CIN8 (second series), active compounds read low 1.06 | locus YEL061C, strain CIN8, active compounds read low 1.01 | locus YER015W, strain faa2, active compounds read low 1.03 | locus YER016W, strain bim1, active compounds read low 0.971 | locus YER110C, active compounds read low 1.03 | locus YER111C, strain swi4, active compounds read low 1.03 | locus YER155C, strain BEM2 (second series), active compounds read low 1.03 | locus YER155C, strain BEM2, active compounds read low 1.02 | locus YER167W, strain BCK2, active compounds read low 1.01 | locus YFR010W, strain ubp6, active compounds read low 1.02 | locus YGL078C, strain dbp3, active compounds read low 1.01 | locus YGL086W, strain mad1, active compounds read low 0.998 | locus YGL167C, strain pmr1, active compounds read low 1.01 | locus YGL173C, strain kem1, active compounds read low 1.03 | locus YGL227W, strain vid30, active compounds read low 1.02 | locus YGL240W, strain doc1, active compounds read low 1.05 | locus YGL248W, strain PDE1, active compounds read low 1.03 | locus YGL253W, strain hxk2, active compounds read low 0.999 | locus YGR135W, strain pre9, active compounds read low 1.04 | locus YGR252W, strain gcn5, active compounds read low 1.04 | locus YHR013C, strain ard1, active compounds read low 1.04 | locus YHR027C, strain rpn1, active compounds read low 0.989 | locus YHR030C, strain SLT2, active compounds read low 1.01 and 0.939 | locus YHR079C, strain IRE1 (second series), active compounds read low 1.02 | locus YHR079C, strain IRE1, active compounds read low 0.963 | locus YHR094C, strain hxt1, active compounds read low 1.03 | locus YHR129C, strain ARP1, active compounds read low 1.02 | locus YHR142W, strain chs7, active compounds read low 1.06 | locus YHR200W, strain rpn10, active compounds read low 1.02 | locus YIL066C, strain RNR3, active compounds read low 1 | locus YIL073C, strain SPO22, active compounds read low 1.03 | locus YIL125W, strain kgd1, active compounds read low 1.01 | locus YIR030C, strain dcg1, active compounds read low 1.02 | locus YJL092W, strain hpr5, active compounds read low 1.02 | locus YJL095W, strain BCK1 (second series), active compounds read low 1.03 | locus YJL095W, strain BCK1, active compounds read low 1.06 and 0.963 | locus YJL115W, strain asf1, active compounds read low 1.02 | locus YJL129C, strain trk1, active compounds read low 1.04 | locus YJL134W, strain LCB3, active compounds read low 1.01 | locus YJL154C, strain vps35, active compounds read low 1.03 | locus YJL164C, strain tpk1, active compounds read low 1.01 | locus YJL166W, strain qcr8, active compounds read low 1.04 | locus YJL168C, strain set2, active compounds read low 1.03 | locus YJL187C, strain SWE1 (second series), active compounds read low 1.04 | locus YJR043C, strain POL32, active compounds read low 0.999 | locus YJR066W, strain TOR1, active compounds read low 0.965 | locus YJR075W, strain HOC1, active compounds read low 1.03
